Experiment [1] concerns the target Myc proto-oncogene protein (Homo sapiens) (UniProt P01106). In words: ATG_Myc_CIS: Attagene CIS-FACTORIAL HepG2 Assay for human Myelocytomatosis (Myc) Proto-Oncogene Transcription Factor (AID 2282990). Conditions: HepG2, Attagene cis-reporter transcription factor activity; actives raise or lower the signal. Summed up:
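HepG2 cells transiently transfected with multiple cis-promoter-driven reporter transcription units, so endogenous TF activity is read. After 24 h compound exposure, reporter mRNA was quantified by RT-PCR, 6-FAM labelling, HpaI digestion and capillary electrophoresis; bidirectional fit versus DMSO.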

A short description of experiment [2]: ATG_NF_kB_CIS: Attagene CIS-FACTORIAL HepG2 Assay for human Nuclear Factor Kappa B (NF-kB) (AID 2282991). Conditions: HepG2 Attagene cis-factorial NF-kB reporter mRNA; actives raise or lower the signal. Summed up: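 Transient MRTU transfection of human HepG2 liver cells → 24 h chemical exposure → total RNA, oligo(dT) RT → PCR, 6-FAM primer extension, HpaI digest 2 h 37 C → CE fragment analysis. Bidirectional fitting, DMSO negative control.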

A short description of experiment [3]: ATG_NRF2_ARE_CIS: Attagene CIS-FACTORIAL HepG2 Assay for human Nuclear Factor Erythroid 2 Related Factor 2 (NFR2) response to Antioxidant Response Elements (ARE) (AID 2282992).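 As to AC50: reporter mRNA level measured by RT-PCR and capillary electrophoresis fluorescence.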 As to conditions: HepG2 Attagene ARE/NRF2 reporter, transcription factor activity; actives raise or lower the signal. The procedure, abridged:
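HepG2 cells transiently transfected with multiplexed cis-element reporter constructs, 24 h after chemical dosing; reporter mRNA quantified by RT-PCR, fluorescent primer extension, HpaI digestion and capillary electrophoresis. Bidirectional fit relative to DMSO.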

Experiment [4] in a line: ATG_Oct_MLP_CIS: Attagene CIS-FACTORIAL HepG2 Assay for human Octamer-Binding Transcription Factor (Oct) (AID 2282993). As to conditions: HepG2 Attagene cis-factorial Oct reporter, mRNA; actives raise or lower the signal. Summed up: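 Readout is reporter transcript level from RT-PCR with fluorescent primer extension and capillary electrophoresis, fitted in both directions against DMSO. Transfected HepG2 reporter units report endogenous factor activity after 24 h dosing.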

For experiment [5], the target named is Cellular tumor antigen p53 (Homo sapiens) (UniProt P04637). In words: ATG_p53_CIS: Attagene CIS-FACTORIAL HepG2 Assay for human p53 Transcription Factor (AID 2282994). Conditions: HepG2 p53 cis-element reporter, Attagene mRNA; actives raise or lower the signal. Summed up:
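HepG2 cells transiently transfected with cis-regulated multiple reporter transcription units, dosed 24 h. Reporter mRNA measured by RT-PCR, 6-FAM primer extension, HpaI digestion and capillary electrophoresis; bidirectional fit relative to DMSO.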

Experiment [6] is described as follows: BSK_3C_TissueFactor: BioMAP Diversity Plus: 3C Assay for Tissue Factor Biomarker Activity (AID 2282997). Conditions: BioMAP 3C HUVEC, tissue factor biomarker readout; actives raise or lower the signal. Summed up: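 Human vascular primary cells (umbilical vein endothelium) received test chemical; Tissue Factor was determined by ELISA at 24 h, and both gain and loss of signal versus DMSO were fitted.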

Experiment [7] can be described thus: BSK_3C_uPAR: BioMAP Diversity Plus: 3C Assay for Urokinase-type plasminogen activator receptor (uPAR) Biomarker Activity (AID 2282998). Conditions: BioMAP 3C HUVEC, uPAR biomarker ELISA; actives raise or lower the signal. Summed up: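 Cell-surface uPAR on HUVEC (3C system) read by ELISA at 24 h post-treatment, with DMSO as baseline and fitting in both directions. Parallel cultures stained with SRB to flag overt cytotoxicity.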

A short description of experiment [8]: BSK_3C_VCAM1: BioMAP Diversity Plus: 3C Assay for Vascular cell adhesion molecule 1 (VCAM1) Biomarker Activity (AID 2282999). Conditions: BioMAP 3C HUVEC, VCAM1 ELISA, cytokine-stimulated; actives raise or lower the signal. Summed up: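 Human umbilical vein endothelial cells were dosed with compound for 24 h, after which cell-surface VCAM-1 was quantified by ELISA. Bidirectional curve fitting used DMSO as negative control and activity baseline.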
(In general: An ELISA detects its analyte on a solid surface through an enzyme-linked reagent.)

A short description of experiment [9]: BSK_4H_Eotaxin3: BioMAP Diversity Plus: 4H Assay for Eotaxin 3 Biomarker Activity (AID 2283000).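 Also: CCL26 protein level quantified by ELISA in parallel with SRB cytotoxicity check.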 Conditions: primary human endothelial cells (HUVEC); actives raise or lower the signal. The procedure, abridged:
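Readout is Eotaxin-3 (CCL26) level by ELISA in primary human umbilical vein endothelial cells harvested 24 h after chemical exposure; activity fitted in both directions against DMSO control.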

Experiment [10] has as its target human Peroxisome Proliferator-activated Receptor alpha (PPARa), PPARA (gene 5465) (UniProt Q07869). In words: ATG_PPARa_TRANS: Attagene TRANS-FACTORIAL HepG2 Assay for human Peroxisome Proliferator-activated Receptor alpha (PPARa) (AID 2283001; active = hit-call score of the fitted dose curve at least 0.9, where 1 is the maximum). Summed up: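 HepG2 cells transiently transfected with multiplexed GAL4-UAS reporter units and chimeric NR-Gal4 constructs were dosed for 24 h. Reporter mRNA was measured by RT-PCR with fluorescent labelling and capillary electrophoresis; gain of signal fitted against DMSO.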

Experiment [11] addresses human Peroxisome Proliferator-activated Receptor delta (PPARd), PPARD (gene 5467) (UniProt Q03181). In words: ATG_PPARd_TRANS: Attagene TRANS-FACTORIAL HepG2 Assay for human Peroxisome Proliferator-activated Receptor delta (PPARd) (AID 2283002; active = hit-call score of the fitted dose curve at least 0.9, where 1 is the maximum). The procedure, abridged:
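HepG2 cells transiently transfected with multiplexed GAL4-UAS reporter units and exogenous chimeric NR-Gal4 proteins; 24 h compound exposure. Reporter mRNA measured by RT-PCR, 6-FAM labelling, HpaI digestion and capillary electrophoresis; gain of signal versus DMSO.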

Read-out in experiment [12]: Intercellular Adhesion Molecule 1 (ICAM1), ICAM1 (gene 3383)
In words: BSK_3C_ICAM1: BioMAP Diversity Plus: 3C Assay for Intercellular Adhesion Molecule 1 (ICAM1) Biomarker Activity (AID 2283003). As to conditions: primary human endothelial cells (HUVEC); actives raise or lower the signal. The procedure, abridged: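 Human vascular endothelial primary cells, 3C conditions, 24 h treatment. ICAM-1 by ELISA.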

Experiment [13] addresses human Retinoic Acid Receptor beta (RARb), RARB (gene 5915) (UniProt P10826). In words: ATG_RARb_TRANS: Attagene TRANS-FACTORIAL HepG2 Assay for human Retinoic Acid Receptor beta (AID 2283004; active = hit-call score of the fitted dose curve at least 0.9, where 1 is the maximum). The procedure, abridged:
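Readout is reporter mRNA induction: RNA reverse-transcribed, PCR-amplified, FAM-labelled, HpaI-cut and resolved by capillary electrophoresis. Transiently transfected HepG2 cells carrying exogenous NR–Gal4 chimeras were dosed for 24 h; activity fitted upward relative to DMSO.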

Experiment [14] concerns the target Retinoic acid receptor alpha (Homo sapiens) (UniProt P10276). In words: ATG_RARa_TRANS: Attagene TRANS-FACTORIAL HepG2 Assay for human Retinoic Acid Receptor alpha (RARa) (AID 2283005; active = hit-call score of the fitted dose curve at least 0.9, where 1 is the maximum). The procedure, abridged:
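HepG2 cells transiently transfected with multiple reporter units expressing chimeric RARα-GAL4 fusion, with GAL4-UAS-driven reporters. After 24 h compound exposure, reporter mRNA induction quantified by RT-PCR and capillary electrophoresis with fluorescent labeling; gain-of-signal fitted relative to DMSO control.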

Experiment [15] can be described thus: BSK_3C_Proliferation: Cell Proliferation Assessment in the BioMAP Diversity Plus: 3C Assay (AID 2283006).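 As to AC50: potency may reflect either rise or fall in cell number versus DMSO.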 As to conditions: primary human endothelial cells (HUVEC). Summed up:
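Proliferation of human vascular endothelial primary cells after 48 h dosing, quantified as SRB-stained protein at 560 nm relative to DMSO.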

In experiment [16] the target is Peroxisome proliferator-activated receptor gamma (Homo sapiens) (UniProt P37231). In words: ATG_PPARg_TRANS: Attagene TRANS-FACTORIAL HepG2 Assay for human Peroxisome Proliferator-activated Receptor-gamma (PPARg) (AID 2283007; active = hit-call score of the fitted dose curve at least 0.9, where 1 is the maximum). The procedure, abridged:
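Transient transfection of HepG2 with GAL4-UAS-driven reporter units; chemical dosing 24 h; total RNA → oligo(dT) RT → PCR with reporter primers → 6-FAM primer extension → HpaI digest 2 h 37 C → capillary electrophoresis. Positive direction vs DMSO.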

For experiment [17], the target named is Nuclear receptor subfamily 1 group I member 2 (Homo sapiens) (UniProt O75469). In words: ATG_PXR_TRANS: Attagene TRANS-FACTORIAL HepG2 Assay for human Pregnane X Receptor (PXR) (AID 2283008; active = hit-call score of the fitted dose curve at least 0.9, where 1 is the maximum). Summed up: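 HepG2 cells transiently transfected with GAL4-UAS reporter units and PXR-Gal4 chimera, exposed 24 h. Reporter mRNA quantified by RT-PCR, fluorescent labelling, HpaI digestion and capillary electrophoresis; gain of signal vs DMSO.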
Chain of Nuclear receptor subfamily 1 group I member 2 (Homo sapiens) (O75469 whole entry, looked up, the tested form may be a part): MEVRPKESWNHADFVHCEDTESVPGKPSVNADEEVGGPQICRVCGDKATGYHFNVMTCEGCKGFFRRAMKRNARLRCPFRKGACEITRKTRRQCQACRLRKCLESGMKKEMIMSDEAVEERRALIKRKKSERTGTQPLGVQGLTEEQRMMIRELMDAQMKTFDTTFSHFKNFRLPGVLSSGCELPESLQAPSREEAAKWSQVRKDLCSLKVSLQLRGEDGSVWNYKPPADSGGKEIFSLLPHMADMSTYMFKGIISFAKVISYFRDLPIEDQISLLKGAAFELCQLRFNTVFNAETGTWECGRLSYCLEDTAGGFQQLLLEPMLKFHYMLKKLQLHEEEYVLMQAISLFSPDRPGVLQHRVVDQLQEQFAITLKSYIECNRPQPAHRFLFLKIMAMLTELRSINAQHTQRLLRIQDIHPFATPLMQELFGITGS

In experiment [18] the target is human Retinoic Acid Receptor gamma (RARg), RARG (gene 5916) (UniProt P13631). In words: ATG_RARg_TRANS: Attagene TRANS-FACTORIAL HepG2 Assay for human Retinoic Acid Receptor gamma (RARg) (AID 2283009; active = hit-call score of the fitted dose curve at least 0.9, where 1 is the maximum). The procedure, abridged:
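HepG2, RARg-GAL4 TRANS system, 24 h exposure; reporter mRNA by RT-PCR + CE fluorescence; increase over DMSO.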

Experiment [19] has as its target human RAR-related Orphan Receptor gamma (RORg), RORC (gene 6097) (UniProt P51449). In words: ATG_RORg_TRANS: Attagene TRANS-FACTORIAL HepG2 Assay for human RAR-related Orphan Receptor gamma (RORg) (AID 2283011; active = hit-call score of the fitted dose curve at least 0.9, where 1 is the maximum). Summed up: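 Transient MRTU transfection of HepG2 (TRANS format, exogenous NR-Gal4 chimera). 24 h dosing. Total RNA → oligo(dT) RT → PCR → 6-FAM labelling → HpaI cut → CE. Gain vs DMSO.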

The target of experiment [20] is human RAR-related Orphan Receptor beta (RORb), RORB (gene 6096) (UniProt Q92753). In words: ATG_RORb_TRANS: Attagene TRANS-FACTORIAL HepG2 Assay for human RAR-related Orphan Receptor beta (RORb) (AID 2283010; active = hit-call score of the fitted dose curve at least 0.9, where 1 is the maximum). Summed up: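 In this TRANS-format test, human HepG2 cells express chimeric NR-Gal4 fusion proteins driving GAL4-UAS reporters. After 24 h dosing, reporter transcripts are measured by fluorescent RT-PCR/capillary electrophoresis, with DMSO as negative control.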

Each structure is given as a SMILES string. Several values for one entry are separate records, joined by “and”; a condition that tells them apart may be missing. Identical values can stand only once. Results filed as inconclusive are left out. More than one record can exist for a structure, and the calls need not agree. Activity calls are given as the source filed them. The calls were made as follows, unless noted: active = hit-call score of the fitted dose curve at least 0.9, where 1 is the maximum; inactive = score below 0.9.

A word on the AC50: it is the midpoint of the concentration-response curve, whichever way the signal moves.

Chain of human Peroxisome Proliferator-activated Receptor delta (PPARd), PPARD (gene 5467) (Q03181 whole entry, looked up, the tested form may be a part): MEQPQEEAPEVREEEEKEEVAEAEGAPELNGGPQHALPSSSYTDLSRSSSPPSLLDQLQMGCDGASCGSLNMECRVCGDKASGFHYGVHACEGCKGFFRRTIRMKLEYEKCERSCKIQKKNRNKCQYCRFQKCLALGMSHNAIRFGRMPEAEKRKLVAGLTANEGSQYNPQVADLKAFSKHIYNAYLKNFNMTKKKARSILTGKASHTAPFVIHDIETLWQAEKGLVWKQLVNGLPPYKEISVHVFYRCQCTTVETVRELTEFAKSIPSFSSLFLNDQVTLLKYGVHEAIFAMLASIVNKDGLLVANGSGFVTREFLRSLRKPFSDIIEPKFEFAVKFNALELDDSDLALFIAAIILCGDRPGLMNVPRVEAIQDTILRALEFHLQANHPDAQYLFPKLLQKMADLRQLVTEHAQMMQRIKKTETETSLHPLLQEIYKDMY
Chain of Retinoic acid receptor alpha (Homo sapiens) (P10276 whole entry, looked up, the tested form may be a part): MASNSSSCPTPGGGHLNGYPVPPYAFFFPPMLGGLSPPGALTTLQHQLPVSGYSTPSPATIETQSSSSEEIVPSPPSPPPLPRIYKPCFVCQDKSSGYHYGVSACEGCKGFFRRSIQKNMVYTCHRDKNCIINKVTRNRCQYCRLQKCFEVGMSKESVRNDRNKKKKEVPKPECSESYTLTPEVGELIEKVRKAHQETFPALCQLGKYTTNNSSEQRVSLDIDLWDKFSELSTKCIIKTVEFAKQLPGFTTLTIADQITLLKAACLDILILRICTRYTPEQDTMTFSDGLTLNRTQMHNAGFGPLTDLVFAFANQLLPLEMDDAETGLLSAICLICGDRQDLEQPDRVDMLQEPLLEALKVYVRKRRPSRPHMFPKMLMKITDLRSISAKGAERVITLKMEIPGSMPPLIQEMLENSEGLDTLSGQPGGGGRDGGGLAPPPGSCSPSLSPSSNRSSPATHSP
Chain of human Retinoic Acid Receptor gamma (RARg), RARG (gene 5916) (P13631 whole entry, looked up, the tested form may be a part): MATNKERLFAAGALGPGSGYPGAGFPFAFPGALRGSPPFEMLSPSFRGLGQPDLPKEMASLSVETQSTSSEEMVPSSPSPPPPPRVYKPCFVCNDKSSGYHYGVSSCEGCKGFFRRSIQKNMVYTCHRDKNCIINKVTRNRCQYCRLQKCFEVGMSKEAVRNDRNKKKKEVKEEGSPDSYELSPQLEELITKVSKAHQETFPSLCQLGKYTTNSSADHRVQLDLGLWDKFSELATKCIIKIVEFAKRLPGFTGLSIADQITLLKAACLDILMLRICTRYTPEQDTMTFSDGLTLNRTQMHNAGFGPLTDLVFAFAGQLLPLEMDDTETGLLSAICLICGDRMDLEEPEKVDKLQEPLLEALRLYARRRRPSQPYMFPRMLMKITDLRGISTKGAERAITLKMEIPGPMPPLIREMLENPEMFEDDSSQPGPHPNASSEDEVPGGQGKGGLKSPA
Chain of Cellular tumor antigen p53 (Homo sapiens) (P04637 whole entry, looked up): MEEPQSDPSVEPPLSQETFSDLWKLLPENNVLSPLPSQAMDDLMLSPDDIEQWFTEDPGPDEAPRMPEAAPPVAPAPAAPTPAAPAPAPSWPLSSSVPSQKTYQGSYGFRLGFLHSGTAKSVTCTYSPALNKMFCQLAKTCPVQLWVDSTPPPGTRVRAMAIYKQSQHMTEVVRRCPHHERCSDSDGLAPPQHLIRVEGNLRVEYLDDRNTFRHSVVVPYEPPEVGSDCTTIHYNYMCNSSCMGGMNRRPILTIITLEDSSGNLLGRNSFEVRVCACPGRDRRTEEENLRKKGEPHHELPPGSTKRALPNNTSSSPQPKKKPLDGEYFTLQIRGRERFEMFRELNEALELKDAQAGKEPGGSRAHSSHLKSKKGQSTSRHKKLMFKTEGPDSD
Chain of human RAR-related Orphan Receptor gamma (RORg), RORC (gene 6097) (P51449 whole entry, looked up, the tested form may be a part): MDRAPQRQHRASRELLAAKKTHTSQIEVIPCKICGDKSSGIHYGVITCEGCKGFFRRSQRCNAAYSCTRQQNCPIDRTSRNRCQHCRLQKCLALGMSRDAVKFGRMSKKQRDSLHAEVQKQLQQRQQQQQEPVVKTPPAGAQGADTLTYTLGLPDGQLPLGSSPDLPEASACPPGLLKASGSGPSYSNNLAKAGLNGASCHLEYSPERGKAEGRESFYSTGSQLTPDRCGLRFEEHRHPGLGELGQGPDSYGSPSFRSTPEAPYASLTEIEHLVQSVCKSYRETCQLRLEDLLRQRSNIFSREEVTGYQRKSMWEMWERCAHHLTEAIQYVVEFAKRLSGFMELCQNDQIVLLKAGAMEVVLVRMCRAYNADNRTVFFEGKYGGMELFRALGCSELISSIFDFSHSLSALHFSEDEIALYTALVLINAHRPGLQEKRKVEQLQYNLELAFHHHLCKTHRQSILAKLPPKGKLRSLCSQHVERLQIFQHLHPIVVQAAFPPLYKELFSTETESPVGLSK
Chain of human Peroxisome Proliferator-activated Receptor alpha (PPARa), PPARA (gene 5465) (Q07869 whole entry, looked up, the tested form may be a part): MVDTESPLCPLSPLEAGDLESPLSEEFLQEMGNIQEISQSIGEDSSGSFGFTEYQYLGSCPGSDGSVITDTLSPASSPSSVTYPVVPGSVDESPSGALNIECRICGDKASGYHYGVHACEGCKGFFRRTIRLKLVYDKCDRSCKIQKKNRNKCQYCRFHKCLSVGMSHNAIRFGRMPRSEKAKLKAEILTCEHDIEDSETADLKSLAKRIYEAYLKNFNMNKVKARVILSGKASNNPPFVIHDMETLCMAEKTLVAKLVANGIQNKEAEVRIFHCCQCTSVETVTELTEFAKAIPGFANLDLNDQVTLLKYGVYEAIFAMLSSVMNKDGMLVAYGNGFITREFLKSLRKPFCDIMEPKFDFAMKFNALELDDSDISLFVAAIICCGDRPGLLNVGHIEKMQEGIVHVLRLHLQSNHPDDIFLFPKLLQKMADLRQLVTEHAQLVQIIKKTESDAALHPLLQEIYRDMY
Chain of Peroxisome proliferator-activated receptor gamma (Homo sapiens) (P37231 whole entry, looked up, the tested form may be a part): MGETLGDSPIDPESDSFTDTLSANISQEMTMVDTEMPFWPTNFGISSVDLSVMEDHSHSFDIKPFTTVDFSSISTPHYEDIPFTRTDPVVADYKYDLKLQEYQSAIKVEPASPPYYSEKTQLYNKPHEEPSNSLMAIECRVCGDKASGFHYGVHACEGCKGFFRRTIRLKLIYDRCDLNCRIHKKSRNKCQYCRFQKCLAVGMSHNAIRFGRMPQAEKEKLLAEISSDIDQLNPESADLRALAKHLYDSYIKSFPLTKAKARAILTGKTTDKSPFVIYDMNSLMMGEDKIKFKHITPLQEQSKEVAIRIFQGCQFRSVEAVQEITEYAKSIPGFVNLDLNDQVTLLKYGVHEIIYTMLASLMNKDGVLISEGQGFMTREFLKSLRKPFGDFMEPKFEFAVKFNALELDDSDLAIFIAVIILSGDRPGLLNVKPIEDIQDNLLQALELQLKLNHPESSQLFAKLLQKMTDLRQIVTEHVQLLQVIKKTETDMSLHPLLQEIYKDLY
Chain of Myc proto-oncogene protein (Homo sapiens) (P01106 whole entry, looked up): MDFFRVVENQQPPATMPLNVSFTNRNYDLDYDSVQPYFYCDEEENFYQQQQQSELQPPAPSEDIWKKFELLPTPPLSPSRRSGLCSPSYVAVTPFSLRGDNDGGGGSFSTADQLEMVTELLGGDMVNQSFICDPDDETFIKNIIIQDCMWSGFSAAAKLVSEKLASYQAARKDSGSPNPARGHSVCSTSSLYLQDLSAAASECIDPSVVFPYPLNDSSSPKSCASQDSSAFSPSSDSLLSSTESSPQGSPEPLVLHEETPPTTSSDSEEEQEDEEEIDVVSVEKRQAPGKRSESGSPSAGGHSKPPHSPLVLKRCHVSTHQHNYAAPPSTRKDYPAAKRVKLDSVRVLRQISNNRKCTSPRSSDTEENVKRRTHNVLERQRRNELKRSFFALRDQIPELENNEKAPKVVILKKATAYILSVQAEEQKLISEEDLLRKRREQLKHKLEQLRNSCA
Chain of human Retinoic Acid Receptor beta (RARb), RARB (gene 5915) (P10826 whole entry, looked up, the tested form may be a part): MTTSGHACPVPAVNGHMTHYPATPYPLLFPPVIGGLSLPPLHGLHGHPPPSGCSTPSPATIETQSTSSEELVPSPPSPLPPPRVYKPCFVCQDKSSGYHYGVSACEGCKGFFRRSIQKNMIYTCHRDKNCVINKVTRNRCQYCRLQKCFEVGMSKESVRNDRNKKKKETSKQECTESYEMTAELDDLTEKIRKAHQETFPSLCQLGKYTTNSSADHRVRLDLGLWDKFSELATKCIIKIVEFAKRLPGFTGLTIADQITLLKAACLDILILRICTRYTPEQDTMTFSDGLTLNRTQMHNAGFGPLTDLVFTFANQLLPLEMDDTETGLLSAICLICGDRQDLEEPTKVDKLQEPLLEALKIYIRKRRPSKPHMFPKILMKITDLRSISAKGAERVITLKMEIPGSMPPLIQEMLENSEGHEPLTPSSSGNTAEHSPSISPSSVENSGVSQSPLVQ

Turning to `CCOC(=O)NCCOc1ccc(Oc2ccccc2)cc1`, the call in [1], in experiment [2], in experiment [5], in experiment [6], in [8] and in experiment [9] was inactive. In addition, the molecule was called inactive in experiment [10], in [11], in experiment [12], in [13], in [14] and in experiment [17]. For the same molecule, the outcome in [18] was inactive. Moreover, the AC50 in experiment [3] is 13.1 µM (active); in experiment [4] it was 14 µM (active); in experiment [7], 30.4 µM (active); in [15] it was 20 µM (active); in experiment [16] it was 19.3 µM (active).

On to `COC(=O)c1ccccc1S(=O)(=O)NC(=O)Nc1nc(OC(F)F)cc(OC(F)F)n1`, for which the molecule was classed as inactive in experiment [1], in experiment [2], in experiment [3], in experiment [4], in experiment [5] and in experiment [8]. The result in experiment [9], in experiment [11], in experiment [12], in experiment [15], in [16] and in experiment [18] was inactive.

`COc1nc(C)nc(NC(=O)NS(=O)(=O)c2ccccc2OCCCl)n1`: the result in experiment [1], in [2], in experiment [3], in [4], in experiment [5] and in [6] was inactive. The result in [7], in experiment [8], in experiment [9], in experiment [11], in [12] and in [15] was inactive. Moreover, the molecule was called inactive in experiment [16], in experiment [17] and in [18]. In addition, the AC50 in experiment [3] was 6.85 µM (active); in experiment [17], 40 µM (active).

Regarding `c1ccc2[nH]c(-c3cscn3)nc2c1`, the outcome in experiment [1], in experiment [2], in experiment [3], in [4], in experiment [6] and in experiment [7] was inactive. Further, the result in experiment [8], in [9], in experiment [10], in experiment [11], in experiment [12] and in experiment [13] was inactive. In addition, the molecule was classed as inactive in experiment [14], in experiment [15], in experiment [16], in [17] and in experiment [19]. Further, the AC50 in experiment [3] was 149 µM (active).

As for `COC(=O)c1cccc(C)c1S(=O)(=O)NC(=O)Nc1nc(OCC(F)(F)F)nc(N(C)C)n1`, the result in [1], in experiment [2], in experiment [4], in [5], in [6] and in experiment [8] was inactive. For the same molecule, the result in experiment [9], in experiment [11], in [12], in [13], in [14] and in experiment [15] was inactive. Further, the outcome in experiment [16], in [17] and in [18] was inactive. In [3], the AC50 was 30.9 µM (active).

For the molecule `O=C(c1ccccc1)C1CCCCC1`, the molecule was called inactive in experiment [1], in experiment [2], in experiment [3], in experiment [4], in [5] and in experiment [8]. In addition, the outcome in experiment [9], in experiment [11], in [12], in experiment [13], in experiment [15] and in [16] was inactive. In addition, the result in experiment [17] and in [18] was inactive. Moreover, the AC50 was 61.5 µM (active) in [16]; 29.1 µM (active) and 8.99 µM (active) and 19.7 µM (active) in experiment [17].

Regarding `C[C@]12CC[C@@H]3c4ccc(O)cc4C[C@@H](CCCCCCCCCS(=O)CCCC(F)(F)C(F)(F)F)[C@H]3[C@@H]1CC[C@@H]2O` (stereo partly drawn), the call in [1], in experiment [2], in experiment [3], in experiment [4], in experiment [5] and in [6] was inactive. Also, the outcome in experiment [8], in experiment [9], in [11], in experiment [12], in [13] and in experiment [16] was inactive. The result in [20] and in experiment [19] was inactive. Further, the AC50 was 2.05 µM (active) in [15] and 494 nM (active) [middle of 4 runs] in experiment [17].

Values taken from PubChem BioAssay (EPA / NIEHS).
